ELG1 DNA repair – inhibitors of ELG1-dependent DNA repair in HEK293T cells. HEK293T ELG1-luciferase reporter, luminescence, 16 h; DNA damage induced by 5-fluorouridine. Potency, µM (titrated, usually from 46.1 µM), hits mostly inhibitors. hit rate 2.3% among 330,000. AID 504467; further: nearly all actives have a fitted effect of over 55% in size
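Quantitative HTS, concentration-response format. 2,000 cells/well co-treated with 5-fluorouridine and compound, 16 hr in 5% CO2 at 37 °C; ONE-Glo luminescence read after 30 min.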
TDP1 cell noCPT – qHTS for Inhibitors of human tyrosyl-DNA phosphodiesterase 1 (TDP1): qHTS in cells in absence of CPT | DT40 Tdp1-/- hTDP1 cells, no CPT, ATP luminescence, 48 h | Potency, µM (doses to about 46.2 µM), most hits filed as inhibitors | hit rate 15% among 420,000 | AID 686978, 2013; further: nearly all actives have a fitted effect of over 55% in size
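Growth of hTDP1-complemented DT40 Tdp1-knockout cells is measured by ATP luminescence after at least 48 hr compound exposure at 37 °C, with DMSO substituting for the 20 nM CPT used in the parallel screen.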
TDP1 cell CPT – growth inhibition of DT40 Tdp1-/-;hTDP1 cells with camptothecin (screen for TDP1 inhibitors); chicken DT40 Tdp1-/-;hTDP1 cells + 20 nM CPT, ATP luminescence, 48 h; Potency, µM (highest dose often 46.2 µM), hits mostly inhibitors; hit rate 12% among 420,000; AID 686979; further: nearly all actives have a fitted effect of over 55% in size
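Chicken DT40 Tdp1-/- cells complemented with human TDP1, 400 cells/well, exposed to compounds plus 20 nM camptothecin for at least 48 h at 37 C; viability read as ATP content by CellTiter-Glo luminescence.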
RORgamma inh – inhibitors of mouse ROR gamma transcriptional activity | P51450 | Drosophila S2 Gal4-RORgamma UAS-luciferase reporter, 20 h | Potency, µM (doses to about 53.6 µM), most hits filed as inhibitors | hit rate 5.4% among 310,000 | AID 2551; further: nearly all actives have a fitted effect of over 60% in size
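ROR gamma transcriptional activity was tracked as Gal4-UAS luciferase output in stably transfected Drosophila Schneider cells, with compound added 1 hr before 700 uM copper sulfate induction and a 20 hr ambient-temperature incubation.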
Gal4-VP16 FLuc – Gal4-VP16 reporter inhibition counter-screen. Drosophila S2 Gal4-VP16 UAS-luciferase, luminescence, 20 h. Potency, µM (highest dose often 53.6 µM), usual class: inhibitors. hit rate 3.5% among 310,000. AID 2546;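 further: Gal4-VP16 expression switched on by copper sulfate through the metallothionein promoter; nearly all actives have a fitted effect of over 50% in size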
12-LOX inh – ALOX12 (human) lipoxygenase inhibition; purified 12hLO, xylenol orange hydroperoxide absorbance; Potency, µM (top dose mostly 108 µM), usual class: inhibitors; hit rate 1.1% among 580,000; AID 1671190
Target sequence (P18054 whole entry, looked up): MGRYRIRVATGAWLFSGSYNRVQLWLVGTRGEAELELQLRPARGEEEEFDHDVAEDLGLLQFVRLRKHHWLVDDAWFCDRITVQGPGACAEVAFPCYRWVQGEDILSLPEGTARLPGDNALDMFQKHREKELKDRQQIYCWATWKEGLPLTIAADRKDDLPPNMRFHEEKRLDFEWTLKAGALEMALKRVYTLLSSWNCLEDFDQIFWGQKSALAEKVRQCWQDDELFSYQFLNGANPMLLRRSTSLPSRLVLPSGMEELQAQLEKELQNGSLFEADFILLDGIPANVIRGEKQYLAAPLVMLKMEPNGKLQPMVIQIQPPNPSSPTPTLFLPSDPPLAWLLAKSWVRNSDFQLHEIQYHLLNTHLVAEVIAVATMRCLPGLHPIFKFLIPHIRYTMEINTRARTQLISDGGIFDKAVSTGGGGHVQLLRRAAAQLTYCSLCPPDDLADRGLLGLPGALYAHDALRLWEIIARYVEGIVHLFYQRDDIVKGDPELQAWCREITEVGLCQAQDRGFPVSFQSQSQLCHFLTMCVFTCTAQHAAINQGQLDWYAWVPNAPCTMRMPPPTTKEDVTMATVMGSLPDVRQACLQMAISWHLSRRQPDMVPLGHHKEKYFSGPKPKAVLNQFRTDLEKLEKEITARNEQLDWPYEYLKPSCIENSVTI
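Purified human 12hLO (150 nM final) in 25 mM Hepes, 0.01% Triton X-100, pH 7.0 was preincubated 15 min at room temperature with compound. Then 40 uM arachidonic acid was added, 30 min. Hydroperoxide was read by Fe-XO absorbance ratio 573/405 nm.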
Hits are given with their value; . = inactive; ? = inconclusive; / = no result given; ! = not active in a repeat; [ ] = another dose, or the depositor's remark. Hits are enriched below; roughly 15% of the tested compounds scored in any of these assays. The call rests on the fitted dose curve; in most records, active means well fitted curve in the direction sought with a large enough effect; inconclusive means small, poorly fitted or top-dose-only effect, or another doubt; inactive means no such curve, though single readings can be large; an effect the other way counts as inactive or inconclusive.

SMILES	ELG1 DNA repair	TDP1 cell noCPT	TDP1 cell CPT	RORgamma inh	Gal4-VP16 FLuc	12-LOX inh
O=C(NCc1cccc(Cl)c1)c1cccc(OC2CCN(C(=O)C3CC3)CC2)c1	?	20.6µM	29.1µM	?	.	.
O=C(NCc1ccco1)c1cc(-c2ccccc2)nc2ccccc12	.	?	.	.	.	.
Cc1c(C)n(Cc2ccccc2)c2ccc(C(=O)NCCc3ccccc3Cl)cc12	/	?	21µM	/	/	.
COc1cccc(C2CC(c3cccs3)=NN2C(=O)CSc2nc3ccccc3o2)c1OC (stereo not given)	?	23.1µM	25.9µM	.	.	.
O=C(c1ccc(-c2ccccc2)cc1)c1cc2ccccc2o1	/	/	/	/	/	.
O=C(Nc1ccccc1C(=O)O)c1cccc(NC(=O)c2ccc(Br)o2)c1	.	1.6µM	.	?	.	.
Cc1ccc(-n2c(SCC(=O)NCC3CCCO3)nc3ccccc3c2=O)cc1 (stereo not given)	.	.	?	/	/	.
COc1ccc2cc(C(=O)N3CCc4nn(C)c(=O)n4CC3)[nH]c2c1	/	/	/	/	/	.
O=C(NCc1ccc(F)cc1)c1cc(C2CCCN(C(=O)c3ccccn3)C2)on1 (stereo not given)	/	.	.	/	/	.
CCCc1nc2ccccc2c(C(=O)OCC(=O)Nc2cccc(S(=O)(=O)N3CCOCC3)c2)c1CC	26µM	?	12µM	?	.	.
COCc1cccc(C(=O)NCC(O)c2ccccc2C(F)(F)F)c1 (stereo not given)	/	/	/	/	/	.
CC(C)=CCC/C(C)=C/CC/C(C)=C/CC/C(C)=C/CC1=C(C)C(=O)c2ccccc2C1=O	?	24µM	27µM!	.	.	?
O=C(COc1ccc(Br)cc1)NNC(=S)NC(=O)c1ccccc1[N+](=O)[O-]	.	21µM	?	?	?	?
CC(C(=O)NC1C=CS(=O)(=O)C1)N1C(=O)/C(=C/c2ccc(Cl)cc2)SC1=S (stereo not given)	?	?	?	?	?	40µM
Cc1oc(-c2ccc(Cl)cc2)nc1CS(=O)CC(=O)NCCCN1CCN(Cc2ccccc2)CC1 (stereo not given)	?	?	14.6µM	.	.	.
Cc1cc(N)n(-c2nc(-c3cccnc3)nc3ccccc23)n1	?	18µM	26µM	?	.	.
CCN1CCC2(CC1)Cc1ccccc1CN(S(=O)(=O)c1ccccc1)C2	/	/	/	/	/	.[6.33 µM]
O=C(C[C@H]1C[C@H](C(=O)N2CCOCC2)[C@@]2(CCC3CCCC3)c3[nH]c4cc(-c5ccco5)ccc4c3CCN2C1=O)NCCC1=CCCCC1	.	21µM	?	/	/	/
CCc1cccc(NC(=O)CS(=O)Cc2nc(-c3ccc(C)cc3)oc2C)c1 (stereo not given)	?	16.4µM	?	11.2µM	.	.
Cc1cc2c(cc1C)N(C(=O)CCl)CCN2C(=O)CCl	/	0.581µM	0.461µM	/	/	8.91µM
COc1ccc(OC)c(C2CCCN2CC(=O)N2CCN(c3cccc(C)c3)CC2)c1 (stereo not given)	/	/	/	/	/	.
FC(F)(F)c1cccc(CSc2nccc(-c3ccc(Cl)cc3)n2)c1	/	/	/	/	/	.
O=C(N/N=C/c1cccs1)c1cccc(Br)c1	/	/	/	/	/	.
CN(C(=O)CCc1ccco1)C1CCCC1	/	/	/	/	/	.
Cc1ccc(-c2nc3cc(N)ccc3o2)cc1	?	.	.	?	?	.
SMILES	ELG1 DNA repair	TDP1 cell noCPT	TDP1 cell CPT	RORgamma inh	Gal4-VP16 FLuc	12-LOX inh
CN(C)C(=O)CCc1ccc2c3c([nH]c2c1)[C@]1(CCC2CCCC2)[C@@H](C(=O)N2CCOCC2)C[C@H](CC(=O)NCCC2=CCCCC2)C(=O)N1CC3	.	23µM	23µM	/	/	.
CCn1nccc1C(=O)N1CC(Oc2ccccc2-c2nc(CCOC)no2)C1	/	/	/	/	/	.
COCCNc1nc(-c2ccc(OC)cc2C)c2sc(-c3ccccc3)cc2n1	/	16µM	21µM	/	/	?
CC1CCc2c(sc3nc(C(C)(C)C)nc(N4CCN(C(=O)CCl)CC4)c23)C1 (stereo not given)	?	2.6µM	1.8µM	13µM	13µM	?
CC[C@H]1CN(S(=O)(=O)c2ccccc2)CC[C@H]1CC(=O)NC1CCCC1	/	/	/	/	/	.
CN(C)CC1(O)CCC2(CCN(C(=O)CCc3nc(-c4ccccc4)no3)CC2)CC1	/	/	/	/	/	.
CCOc1ccc(NC(=O)c2ccc3c(c2)S(=O)(=O)N=C(C)N3CC(C)C)cc1	/	/	/	/	/	.
CC(CNC(=O)c1cc2cc(S(=O)(=O)N3CCCCC3)ccc2n1C)c1ccccc1 (stereo not given)	/	12µM	3.3µM	/	/	.
Cc1ccc2occ(-c3cc(-c4ccc(Cl)cc4)nc4c3COc3ccccc3-4)c(=O)c2c1	/	.	.	/	/	.
Cn1ccnc1C(=O)N1CCC(Oc2cccc(F)c2)C1 (stereo not given)	/	/	/	/	/	.
CN(C)/N=C/C=C1\CCC/C(=C\c2ccc(F)c(F)c2)C1=O	?	26µM	?	?	?	.
COc1ccc(C)cc1S(=O)(=O)N(CC(=O)Nc1ccc2c(c1)OCCO2)Cc1ccccc1	18µM	?	10µM	.	.	.
O=C(N/N=C/c1cccs1)c1cccc(NC(=O)c2ccc(Cl)cc2)c1	.	/	/	10µM	12.6µM	.
CC1(C)C2CCC(C2)C1C/C=N/NC(N)=S (stereo not given)	.	?	?	1.8µM	4µM	?
O=C(c1cc(-c2ccccc2)n[nH]1)N1CCN(S(=O)(=O)c2ccccc2)CC1	.	?	?	.	.	.
Cc1cc(=O)[nH]c(N=N/C(=N/Nc2ccccc2C)c2ccccc2)n1	?	5.17µM	4.61µM	2.51µM	5.01µM	.
Cc1onc(-c2ccccc2)c1-c1csc(N/N=C/c2ccccc2Cl)n1	.	?	?	.	.	.
O=S(=O)(c1ccccc1C(F)(F)F)N1CCC2(CCCNC2)C1 (stereo not given)	/	/	/	/	/	.
NC(=O)Nc1cc(Cl)ccc1Cl	.	.	.	.	.	?
COc1ccc(OCc2cc(C(=O)NCCc3nc(C)c(C)s3)no2)c(Cl)c1	/	/	/	/	/	.
Nc1cc(N)cc(N)c1	/	4.5µM	4.5µM	/	/	/
Cc1cc(OCC(=O)NNC(=O)c2cnccn2)cc(C)c1Cl	.	5.8µM	10.3µM	/	/	.
CS(=O)(=O)N1Cc2ccccc2CC2(CCCCN2Cc2cccnc2)C1 (stereo not given)	/	/	/	/	/	.[6.33 µM]
COc1ccc(Nc2c3c(nc4ccc(NC(=O)c5ccc(F)cc5)cc24)CCCC3)cc1OC	/	?	?	/	/	.
COc1ccc(NC(=O)C(C2CC2)n2c(=O)c(-c3cc4ccccc4[nH]3)nc3ccccc32)cc1 (stereo not given)	/	?	29µM	/	/	.
CCC(=O)N1CCN(c2ccc(NC(=O)c3cccs3)cc2)CC1	?	.	.	.	.	.
Cc1cccc(NC(=O)CN(CC2CCCO2)C(=O)c2oc3ccccc3c2C)c1C (stereo not given)	?	?	29µM	/	/	.
